Experimental findings from PubChem BioAssay (NCI) are described below.

Each structure is given as a SMILES string. Compounds without any hit were thinned out: in the full panel of roughly 83,000, 20% have a hit.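 Note: values are percent growth. 100 is the growth of untreated cells, values between 100 and 0 indicate rising inhibition; between -100 and 0 indicates cell death.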 Unmarked numbers belong to inactive results. Active and inactive are the calls of the source.

The test system of the assay is OVCAR-3 ovarian. The assay is described as follows: NCI-60 one-dose screen, 48 h (100 = growth as untreated, 0 = no growth, -100 = all killed). The conditions noted are these: 10 µM unless noted. As for the experimental part:
Growth inhibition of the OVCAR-3 human tumor cell line is measured as a screen for anti-cancer activity. Cells are grown in 96 well plates and exposed to the test compound for 48 hours. Compounds are tested at a single concentration, which is 10^-5 M for most compounds. The reported endpoint is percent growth (GI% or GIPRCNT), where numbers from 0 - 100% represent growth inhibition, and numbers from -100% - 0 represent cell death. For example, a value of 40 represents 60% growth inhibition. A value of 0 means no net growth occurred over the course of the experiment. A value of -40 indicates 40% of cells at the beginning of the experiment died by the end of the experiment. A value of -100 means all cells are dead at the end of the experiment.
NCI-60 Human Tumor Cell Lines Screen was performed using the standard one-dose NCI protocol, which is described in more detail at https://dtp.cancer.gov/discovery_development/nci-60/default.htm.
Compounds with GIPRCNT values below 10 were considered active. Activity score was based on GIPRCNT using the following formula: […]
Score is 0 for GIPRCNT values of 100 or above, 50 for GIPRCNT values of 0, and 100 for GIPRCNT values of -100.
Turning to `CCCCCCn1c(-c2ccc(C(=O)O/N=C(\N)c3ccc4c(c3)OCO4)cc2)nc(-c2ccccc2)c1-c1ccccc1`, the growth is 32.4%.
Under `COc1cc(C(=O)/C=C/c2sc(Cl)nc2Cl)cc(OC)c1OC` stands -95.5% (active); under `CCOC(=O)NCCc1ccccc1`, 116%.
Under `Cc1oc2nc[nH]c(=O)c2c1C(=O)/C=C/c1ccc(Br)cc1` stands -10.9% (active); under `Cc1onc2c(-c3ccccc3)n[nH]c(=O)c12`, 106%.
Take `CCCCCCNC(=O)Oc1ccc(/C(=C(\C)c2ccc(Cl)cc2)c2ccc(OCCN3CCCCC3)cc2)cc1`: the growth was 58.4%.
Turning to `COc1cc2cc(Oc3ccc(NC(=O)Nc4cc(C(F)(F)F)cc(C(F)(F)F)c4)cc3)c(C)nc2cc1OCCN1CCOCC1`, the growth is 9.29% (active).
Under `CCOC(=O)Cn1c(=O)c2c(c3ccccc3n2C)n2nnc(-c3ccccc3)c12` stands 109%; under `C/C(=C\C(=O)c1ccc(Cl)cc1)c1ccc(Cl)cc1`, 99.2%.
Under `Cc1c(C(=O)/C=C/Nc2c(Cl)cc(S(N)(=O)=O)cc2Cl)sc2nc3ccccc3n12` stands 107%; under `CC1CN(C2CCCCC2)C(=S)N(c2ccccc2)C1=O` (stereo not given), 112%; under `CC1Cc2c(ncn3c(-c4ccc(F)cc4)nnc23)N(C)c2ccccc21` (stereo not given), 6.26% (active).
Under `COc1ccc(/C=C(\C#N)n2nnc3c(F)cccc32)cc1` stands -34% (active).
Take `Cc1cccc(NCc2cn(-c3ccc(C(=O)O)cc3)nc2-c2ccc(C(=O)O)cc2)n1`: the growth is 106%.
As to `CN(C)CCCNc1nc2ccccc2c2c(=O)c3cc(F)ccc3sc12`, the growth is 26%.
`CN1CCN(c2ccc(-c3cc4c(Nc5ccc(F)c(Cl)c5)ncnn4c3)cc2)CC1`: the growth is 77%.
Under `Cc1ccc(-c2nc(N3CCN(C(=O)c4ccc(OC(F)(F)F)cc4)CC3)c3ccccc3n2)cc1` stands 93.9%.
Under `COc1ccc2c(c1)c(-c1nn3cc(-c4cccs4)nc3s1)cn2C` stands 96.4%.
Take `N#Cc1c(-c2ccc(Cl)cc2)nc2c(c(-c3ccccc3)nn2-c2ccccc2)c1-c1ccc(O)cc1`: the growth is 48.3%.
Under `O=C(O)C(c1ccccc1)N1C(=O)CSC1=S` (stereo not given) stands 106%; under `O=CN(SSN(C=O)C1CCCCC1)C1CCCCC1`, 107%.
For the compound `C[C@]12CC[C@@H]3c4cc(OC(F)F)c(OS(N)(=O)=O)cc4CC[C@H]3[C@@H]1CC[C@@H]2O`, the growth was -49.8% (active).
Under `CCOC(=O)CC1C(COC(=O)NC)OC(n2cnc3c(NC(=O)Nc4ccccc4)ncnc32)C1O[Si](C)(C)C(C)(C)C` (stereo not given) stands 51.1%.
On to `COc1ccc2c(c1)c(-c1ccc(-c3cn(C)c4ccc(OC)cc34)o1)cn2C`, for which the growth is 23.2%.
With `NCCOc1ncccc1/C=C1\c2ccccc2-c2ccc(C(F)F)cc21`, the growth is 76.2%.
Under `Cc1nc2ccccc2n1-c1ncnc2c1CC(C)c1ccccc1N2C` (stereo not given) stands 94.6%; under `NC[C@@H]1O[C@H](O[C@@H]2[C@@H](CO)OC(O[C@@H]3[C@@H](O)[C@H](N)C[C@H](N)[C@H]3OC3O[C@H](CN)[C@@H](O)[C@H](O)[C@H]3N)[C@@H]2O)[C@H](N)[C@@H](O)[C@@H]1O` (stereo not given in full), 111%; under `COc1cccc(-c2nn(-c3ccccc3)cc2-c2ccnc(N3CCOCC3)c2)c1`, 95.5%.
Consider `O=c1c2cc(F)ccc2sc2c(NCCN3CCOCC3)nc3ccccc3c12`, for which the growth is 76.8%.
On to `C#Cc1cccc(NC(=O)Nc2ccccc2NC(=O)CCl)c1`, for which the growth was -74.8% [8.25 µM] (active).
Under `CCOC(=O)C1=C(N)Oc2c(sc3c(CC)cccc23)C1c1ccc(F)cc1` (stereo not given) stands -6.19% (active); under `NCCCNc1nc2ccc(Cl)cc2c2c(=O)c3cc(F)ccc3sc12`, 8.74% (active); under `COc1ccc(/C=N/Nc2cc(=O)[nH]c3ccc(C)cc23)cc1`, 104%.
Under `COc1ccc(/C=C2\Oc3cc(OCCN4CCC(Cc5ccccc5)CC4)ccc3C2=O)cc1OC` stands 87%; under `C=CCNc1ccc2c3c(cccc13)C(=O)N(N1C(=O)c3cccc4cccc(c34)C1=O)C2=O`, 108%.
Under `COc1cc(Nc2cn[nH]c2-c2ccc(Cl)cc2)cc(OC)c1OC` stands 32.1%; under `O=C1c2cccc3cccc(c23)C(=O)N1N1C(=O)c2cccc3c(NC4CCCCC4)ccc(c23)C1=O`, 105%; under `Cc1cccc(OCC(O)CN2CCN(c3ccc(Cl)cc3)CC2)c1` (stereo not given), 104%.
For `CN1CCN(c2ccc(-c3ccc4ncc(C#N)c(Nc5ccc(F)c(Cl)c5)c4c3)cc2)CC1`, the growth is 59.8%.
Under `Cc1nc2ccccc2c(/C=C/c2ccccc2)c1C(=O)/C=C/c1ccc(C(F)(F)F)cc1` stands -86.5% (active).
